In PubChem BioAssay AID2419 (Southern Research Specialized Biocontainment Screening …, 2010):
Measured potencies and affinities stand elsewhere.

Experiment: West Nile virus cytopathic effect inhibition, cell-based (AID 2419)
Conditions: West Nile virus-infected cells, stronger effect = higher value; at 200 µM unless noted; call rule not given here

Max CPE inhibition, inactive:
OC1c2c(F)cccc2N=C2CCCCCN21 (stereo not given) 1.99% [at 0.39 µM]
O=C(CSc1nc2ccccc2c(=O)n1-c1ccc(F)cc1)Nc1ccc2c(c1)CCC2 29.6% [at 100 µM]
OC1c2cc(Br)ccc2N=C2CCCCN21 (stereo not given) 0.62% [at 3.13 µM]
Cc1cc(OC(=O)c2c(F)cccc2F)n(Cc2ccccc2)n1 1.92%
O=C(CSc1nc2cccc(I)c2c(=O)n1-c1ccccc1)Nc1ccc2c(c1)CCC2 3.08%
OC1c2cc(Cl)cc(Cl)c2N=C2CCCN21 (stereo not given) 1.94% [at 0.78 µM]
OC1c2cc(Br)ccc2N=C2CCCCCN21 (stereo not given) 6.41% [at 0.78 µM]
OC1c2c(F)cccc2N=C2CCCN21 (stereo not given) 0.91% [at 0.39 µM]
OC1c2cc(I)ccc2N=C2CCCN21 (stereo not given) 0.77% [at 0.39 µM]
Cc1cccc2c(=O)n(-c3ccccc3)c(SCC(=O)Nc3ccc4c(c3)CCC4)nc12 2.82% [at 25 µM]
COc1ccc(Cn2nc(C)cc2OC(=O)c2c(F)cccc2F)cc1 1.63%
OC1c2c(F)cccc2N=C2CCCCN21 (stereo not given) 0.91% [at 0.39 µM]
C=CCN(C(=O)c1ccccc1Cl)c1nc(-c2ccc(OC)cc2)cs1 1.14%
O=C(CSc1nc2ccccc2c(=O)n1-c1ccc(F)cc1F)Nc1ccc(N2CCOCC2)cc1 1.05% [at 0.39 µM]
O=C(CSc1nc2cccc(F)c2c(=O)n1-c1ccccc1)Nc1ccc2c(c1)CCC2 2.29% [at 25 µM]
